This note sets out measurements from PubChem BioAssay (NCI).

Structures are written as SMILES. Where “and” joins values, the source holds several entries; their conditions need not be identical. Equal entries are not always repeated. This is part of a sample that, as a whole, favours compounds with a hit. Of some 83,000 tested, about 20% had one in any assay.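 The test compound was applied at a single concentration to cells in 96-well plates for 48 hours, and percent growth was recorded.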 Unmarked numbers belong to inactive results. Calls of active or inactive are those of the source. The calls were made as follows: active = growth percent below 10; inactive = the rest.

The test system of the test is MDA-MB-468 breast. Put plainly: NCI-60 one-dose screen, 48 h (100 = growth as untreated, 0 = no growth, -100 = all killed). The following applies: 10 µM unless noted.
For `Nc1c(C(=O)c2ccc(Cl)cc2)sc(Nc2ccccc2)c1-c1nc2ccccc2s1`, the growth was 14.7%. The figure for `C=COCCCCCCCCCCCCCCCCCC` is 103%. On to `CCCCCCCCCCCCCCCCN(CC)CC`, for which the growth was -85.3% (active). On to `CC(Cc1cccc2ccccc12)C(N)=O` (stereo not given), for which the growth was 110%. The figure for `COc1cccc(Nc2ncnc3cc(NC(=O)CCl)ccc23)c1` is -56% (active); for `O=C(O)c1ccc(P(=O)(O)O)c([N+](=O)[O-])c1` it is 98.4%; for `OC(CCC(O)(c1ccccc1)c1ccccc1)(c1ccccc1)c1ccccc1` it is 93.6%. For `CC(=O)N1N=C(c2cccc(Nc3ccncc3)c2)CC1c1ccccc1` (stereo not given), the growth is 79.8%.

`O=C1NC(=Nc2ccc(S(=O)(=O)Nc3nccs3)cc2)S/C1=C\c1coc2ccccc2c1=O`: the growth was 99.9%.

`CC(O)c1cc2ccccc2c(=O)o1` (stereo not given): the growth was 98.7%. Take `CC(=O)N1N=C(CCC(=O)c2nc3ccc([N+](=O)[O-])cc3[nH]2)OC1c1ccc(O)cc1` (stereo not given): the growth was 108%. `CSc1nc(-c2cccs2)c2c(N)[nH]nc2n1`: the growth is 117%. `CN1CCN(c2ccc3nc(-c4[nH]ncc4Nc4ncnc5c4OCCCN5)[nH]c3c2)CC1`: the growth was -76.3% (active).

With `CC1(C(N)=O)CCC(C(=O)O)C1(C)C` (stereo not given), the growth was 99.2%.

For `Cc1cc(C)cc(Nc2cc(C)nc3nc(C(F)(F)F)nn23)c1`, the growth is 25.5%.

Regarding `Cc1ccc(C)c(-n2c(-c3ccc(Br)cc3)csc2=NC(=O)c2ccccc2F)c1`, the growth was 55.4%. With `Cc1cc(N2CCCCC2)nc(N(CCCNc2ccnc3cc(Cl)ccc23)Cc2ccco2)n1`, the growth is 6.73% (active). As for `O=Nc1ccc(NO)c2ccccc12`, the growth is 73.7%.

Regarding `C/C(CCC(=O)O)=N/Nc1ccc([N+](=O)[O-])cc1`, the growth was 83.7%. As to `COc1ccc2c(c1)/C(=C/c1sc(=S)n(Cc3ccco3)c1O)C=N2`, the growth is 3.03% (active).

On to `Nc1c(C(=O)Nc2ccccc2)sc2nc3c(cc12)CN(Cc1ccccc1)CC3`, for which the growth is 76.2%. Turning to `Cc1c(C(N)=O)sc2c1C(=O)N(Cc1ccccc1)C1=NN=C(c3ccc(Cl)cc3)CN12`, the growth was 60.1%. Regarding `NNCCc1ccccc1`, the growth is 113% and 89.6%. `CN1C(=O)CNC(=O)[C@H](NC(=O)c2nc3ccccc3cc2O)CSSC[C@H]1C(=O)NCCc1nc2ccccc2cc1O`: the growth is 16%. With `COc1ccc(OC)c(C(=O)c2oc3ccc(Br)cc3c2N)c1`, the growth is 23.6%. In the case of `CC(C)(C)n1nc(C2CC2)c(Br)c1NC(=O)c1ccccc1F` it was 114%; in that of `COc1ccc(C(=O)c2c(N)c(C#N)cn2-c2cccc(OC)c2)cc1`, -3.17% (active); in that of `O=Cc1c(OCc2cnnn2CC(=O)Nc2ccc(Br)cc2)ccc2ccccc12`, 95.6%.

With `Cc1cc(C)c(OC(=O)CSc2nc3ccccc3c(=O)n2CCc2ccccc2)cc1C`, the growth was 101%. Turning to `CC1(C)NCCC[C@]2(C)[C@H]3CC[C@H]4[C@H]5[C@H](C(=O)/C=C/c6cccnc6)CCC[C@]5(CO)CC[C@@]4(C)[C@]3(C)CC[C@@H]12`, the growth was -12.6% (active).

For the compound `CN1CCN(CC#CCNC(=O)[C@]23CCC(C)(C)C[C@H]2C2=CC[C@@H]4[C@@]5(C)Cc6c([nH]c7ccccc67)C(C)(C)[C@@H]5CC[C@@]4(C)[C@]2(C)CC3)CC1`, the growth was 91.2%.

For `CCC/C=C(\C)C(C)(C#N)C(=O)OCC` (stereo not given), the growth is 102%.

As to `Cn1cc(-c2noc(-c3cn(C)c4ncc(F)cc34)n2)c2cc(Cl)ccc21`, the growth is 52.9%. Consider `O=C(CC(O)c1ccccc1)Nc1ccccn1` (stereo not given), for which the growth is 119%. The figure for `O=C(Nc1ccccc1O)c1ccc(NS(=O)(=O)c2cccc3cccnc23)cc1` is 49.8%; for `ClC1c2ccccc2CCc2ccccc21` it is 111%; for `COc1cc2c(cc1-c1c(C)noc1C)ncc1nc(C3CCCCC3)n(C3CCC(OC(F)F)CC3)c12` (stereo not given) it is 29.8%. For `Oc1c(Cl)cc(Cl)c2ccc(CN3CCNCC3)nc12`, the growth was 34.4%. Turning to `CC(=O)N1N=C(c2ccc(Nc3nc(NCCO)nc(NCCO)n3)cc2)CC1c1ccc(Cl)cc1` (stereo not given), the growth was 105%. With `O=C(Nc1ccc(C(=O)O)c(O)c1)c1ccccc1`, the growth is 105% and 104%.
